# Measured values published in PubChem BioAssay.
# The source made the active and inactive calls. Unless noted, how the calls were made is not given here.
# Legend:
# [1] = tested on: Wnt5a (protein binding on small-molecule microarray); experiment: small molecules binding Wnt5a protein – biophysical, small-molecule microarray, 635/667 nm fluorescence, primary screen (AID 1142); conditions: 635 nm fluorescence, higher = more signal;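 further: fluorescence read at 667 nm with signal to noise per printed feature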
# [2] = ATP-based viability of Huh7 replicon cells – cell-based, CellTiter-Glo luminescence, basal, 48 h, cytotoxicity control for HCV replication inhibitor project, primary screen (AID 1143); conditions: higher = more signal, called active from +8 up or from −8 down;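 further: Huh7 hepatoma cells carrying a hepatitis C replication reporter with no stimulus; test concentration not given here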
# [3] = Pseudomonas biofilm growth suppression – PAO1 strain, BacTiter-Glo luminescence, LB-PBS, primary screen (AID 1144); conditions: P. aeruginosa PAO1 biofilm, 12 h, higher = more signal
# [4] = basal CRE-LacZ reporter activity in PC12 – cell-based, unstimulated, primary screen (AID 1145); conditions: no forskolin, luminescence, 4.5 h, higher = more signal, called active from +8 up or from −8 down
# [5] = forskolin-driven CRE-LacZ activity in PC12 – cell-based, CRE-LacZ reporter, forskolin-stimulated, primary screen (AID 1146); conditions: luminescence, 4.5 h, higher = more signal, called active from +8 up or from −8 down;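 further: PC12 cells with 6xCRE LacZ reporter stimulated by forskolin 10 µM; beta-galactosidase reporter signal reflecting CREB driven transcription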
# [6] = molecular target: Streptavidin (Streptomyces avidinii) (UniProt P22629); experiment: compounds binding control protein streptavidin – biophysical, small-molecule microarray, 635/667 nm fluorescence, artefact control for SMM compound annotation, primary screen (AID 1147); conditions: higher = more signal;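 further: signal reflects streptavidin binding to arrayed compounds as a control protein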
# [7] = probe aInhba binding on compound microarray – biochemical, small-molecule microarray, 635/667 nm fluorescence, primary screen (AID 1148); conditions: higher = more signal;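 further: score merges 667nm spot fluorescence with signal-to-noise for antibody binding to printed compounds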
# [8] = molecular target: Torsin-1A (Homo sapiens) (UniProt O14656); experiment: TOR1A wild-type binding on microarray – cell lysate, small-molecule microarray, lysate, 635/667 nm, primary screen (AID 1149); conditions: COS7 hTOR1A-WT lysate, 635 nm fluorescence, higher = more signal
# [9] = molecular target: Torsin-1A (Homo sapiens) (UniProt O14656); experiment: torsin A mutant lysate binding on microarrays – cell lysate, small-molecule microarray, COS7 lysate, 635/667 nm fluorescence, primary screen (AID 1150); conditions: COS7 hTOR1A mutant lysate, 635 nm fluorescence, higher = more signal;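 further: score pools 667 nm emission and signal to noise measuring lysate protein binding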
# [10] = tested on: Sonic hedgehog protein (Shh); experiment: Sonic hedgehog microarray binding compounds – biochemical, small-molecule microarray, 635/667 nm fluorescence, primary screen (AID 1151); conditions: 635 nm fluorescence, higher = more signal;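 further: Shh protein binding to compounds spotted on small-molecule microarray slides; score combines spot fluorescence intensity with signal-to-noise across triplicate slides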
# [11] = optical density shifts of acrAB sulA E. coli – strain DRC41, OD650, 48 h, E. coli filamentation inducer project, primary screen (AID 1152); conditions: higher = more signal, called active from +8 up or from −8 down;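 further: E. coli MC1000 strain DRC41 lacking acrAB efflux pump and sulA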
# [12] = probe aLefty1 binding on compound microarray – biochemical, small-molecule microarray, 635/667 nm fluorescence, primary screen (AID 1153); conditions: higher = more signal;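 further: score merges spot fluorescence with signal-to-noise ratio from the scanned slide images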
# [13] = plasmodial surface anion channel blockers, osmotic lysis – cell-based, P. falciparum Indochina, OD700, 1 h, primary screen (AID 1154); conditions: P. falciparum Indochina infected RBC osmotic lysis, higher = more signal, called active from +8 up or from −8 down
# [14] = plasmodial surface anion channel blockers, osmotic lysis – cell-based, P. falciparum Indochina, OD700, 2 h, primary screen (AID 1155);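 further: lysis reports solute entry through the parasite surface anion channel PSAC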; conditions: P. falciparum Indochina infected erythrocytes, higher = more signal, called active from +8 up or from −8 down
# [15] = changes in parasitized red cell lysis, either direction – P. falciparum Indochina, OD700, 3 h, PSAC antagonist project, primary screen (AID 1156); conditions: P. falciparum-infected erythrocytes, osmotic lysis, higher = more signal, called active from +8 up or from −8 down
# [16] = plasmodial surface anion channel blockers, osmotic lysis – cell-based, P. falciparum Indochina, OD700, 18 h, primary screen (AID 1157); conditions: P. falciparum Indochina infected erythrocytes, osmotic lysis OD700, 18 h; higher = more signal, called active from +8 up or from −8 down
# [17] = S6 kinase pathway phospho-S6 level changes – cell-based, A549, cytoblot, luminescence, serum-stimulated, primary screen (AID 1158); conditions: 5 h, higher = more signal;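 further: serum-stimulated A549 lung adenocarcinoma cells; signal is phosphorylated S6 detected by cytoblot immunostaining with HRP secondary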
# [18] = molecular target: NADPH oxidase 2 (Homo sapiens) (UniProt P04839); experiment: compounds shifting NOX2 Amplex Red fluorescence – cell-based, HEK293-NOX2, PMA-stimulated, NOX inhibitor project, primary screen (AID 1159); conditions: 45 min, higher = more signal, called active from +8 up or from −8 down; further: test concentration not given here
# [19] = molecular target: NADPH oxidase 4 (Homo sapiens) (UniProt Q9NPH5); experiment: compounds shifting NOX4 Amplex Red fluorescence – cell-based, HEK293-NOX4, tetracycline-induced, NOX inhibitor project, primary screen (AID 1160); conditions: HEK293-NOX4, Amplex Red H2O2 fluorescence, 45 min; higher = more signal, called active from +8 up or from −8 down
# [20] = molecular target: NADPH oxidase 5 (Homo sapiens) (UniProt Q96PH1); experiment: compounds shifting NOX5 Amplex Red fluorescence – cell-based, HEK293-NOX5, NOX inhibitor project, primary screen (AID 1161); conditions: HEK293-NOX5, ionomycin, 45 min, higher = more signal
# NADPH oxidase 5 (Homo sapiens), sequence (Q96PH1 whole entry, looked up): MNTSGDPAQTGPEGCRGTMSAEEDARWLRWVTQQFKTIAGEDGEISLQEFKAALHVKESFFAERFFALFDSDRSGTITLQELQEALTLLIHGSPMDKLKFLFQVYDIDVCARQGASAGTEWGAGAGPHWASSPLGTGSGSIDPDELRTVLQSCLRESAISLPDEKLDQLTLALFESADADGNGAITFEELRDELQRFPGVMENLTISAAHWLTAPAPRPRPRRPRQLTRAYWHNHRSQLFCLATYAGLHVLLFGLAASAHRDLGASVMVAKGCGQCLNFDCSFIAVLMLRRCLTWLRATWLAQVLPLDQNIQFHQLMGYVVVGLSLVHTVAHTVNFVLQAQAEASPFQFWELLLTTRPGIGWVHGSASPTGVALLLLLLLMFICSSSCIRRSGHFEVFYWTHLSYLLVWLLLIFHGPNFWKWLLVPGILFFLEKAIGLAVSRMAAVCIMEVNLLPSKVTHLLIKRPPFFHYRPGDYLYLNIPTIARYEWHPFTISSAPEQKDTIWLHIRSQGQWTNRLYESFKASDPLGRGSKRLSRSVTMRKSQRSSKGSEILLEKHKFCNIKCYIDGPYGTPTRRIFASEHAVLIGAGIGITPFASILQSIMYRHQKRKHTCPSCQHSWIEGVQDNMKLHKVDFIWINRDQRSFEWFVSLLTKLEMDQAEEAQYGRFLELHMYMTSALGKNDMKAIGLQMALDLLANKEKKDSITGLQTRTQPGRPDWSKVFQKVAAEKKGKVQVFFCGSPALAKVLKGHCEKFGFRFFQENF
# NADPH oxidase 2 (Homo sapiens), sequence (P04839 whole entry, looked up): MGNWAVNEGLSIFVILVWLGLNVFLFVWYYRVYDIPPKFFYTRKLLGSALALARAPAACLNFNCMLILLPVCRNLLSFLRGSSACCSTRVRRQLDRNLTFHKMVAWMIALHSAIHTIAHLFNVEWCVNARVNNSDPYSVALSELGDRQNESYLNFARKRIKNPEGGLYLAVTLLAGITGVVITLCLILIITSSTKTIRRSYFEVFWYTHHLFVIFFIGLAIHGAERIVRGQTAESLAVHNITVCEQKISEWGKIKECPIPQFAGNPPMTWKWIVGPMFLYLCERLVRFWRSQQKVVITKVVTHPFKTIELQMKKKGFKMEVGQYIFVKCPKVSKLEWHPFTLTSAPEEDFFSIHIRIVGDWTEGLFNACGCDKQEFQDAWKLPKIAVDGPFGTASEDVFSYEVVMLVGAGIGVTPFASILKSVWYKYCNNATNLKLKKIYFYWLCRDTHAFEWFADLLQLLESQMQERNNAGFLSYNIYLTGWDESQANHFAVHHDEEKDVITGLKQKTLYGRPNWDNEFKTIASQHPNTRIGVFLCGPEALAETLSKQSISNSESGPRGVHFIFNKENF
# Streptavidin (Streptomyces avidinii), sequence (P22629 whole entry, looked up): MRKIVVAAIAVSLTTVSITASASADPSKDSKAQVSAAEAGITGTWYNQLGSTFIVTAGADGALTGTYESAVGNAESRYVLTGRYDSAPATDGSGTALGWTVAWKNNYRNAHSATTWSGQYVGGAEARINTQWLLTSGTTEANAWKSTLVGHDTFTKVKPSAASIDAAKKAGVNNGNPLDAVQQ
# Torsin-1A (Homo sapiens), sequence (O14656 whole entry, looked up): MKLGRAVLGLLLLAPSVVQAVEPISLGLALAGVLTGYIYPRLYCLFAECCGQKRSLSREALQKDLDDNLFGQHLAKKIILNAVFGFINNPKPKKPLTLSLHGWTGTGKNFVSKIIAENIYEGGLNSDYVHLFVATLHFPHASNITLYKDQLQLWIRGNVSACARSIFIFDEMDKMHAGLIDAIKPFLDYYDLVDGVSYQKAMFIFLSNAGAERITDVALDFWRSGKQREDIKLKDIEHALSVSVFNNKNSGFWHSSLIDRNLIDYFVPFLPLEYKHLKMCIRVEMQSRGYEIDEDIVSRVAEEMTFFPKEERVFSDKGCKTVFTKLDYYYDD
# NADPH oxidase 4 (Homo sapiens), sequence (Q9NPH5 whole entry, looked up): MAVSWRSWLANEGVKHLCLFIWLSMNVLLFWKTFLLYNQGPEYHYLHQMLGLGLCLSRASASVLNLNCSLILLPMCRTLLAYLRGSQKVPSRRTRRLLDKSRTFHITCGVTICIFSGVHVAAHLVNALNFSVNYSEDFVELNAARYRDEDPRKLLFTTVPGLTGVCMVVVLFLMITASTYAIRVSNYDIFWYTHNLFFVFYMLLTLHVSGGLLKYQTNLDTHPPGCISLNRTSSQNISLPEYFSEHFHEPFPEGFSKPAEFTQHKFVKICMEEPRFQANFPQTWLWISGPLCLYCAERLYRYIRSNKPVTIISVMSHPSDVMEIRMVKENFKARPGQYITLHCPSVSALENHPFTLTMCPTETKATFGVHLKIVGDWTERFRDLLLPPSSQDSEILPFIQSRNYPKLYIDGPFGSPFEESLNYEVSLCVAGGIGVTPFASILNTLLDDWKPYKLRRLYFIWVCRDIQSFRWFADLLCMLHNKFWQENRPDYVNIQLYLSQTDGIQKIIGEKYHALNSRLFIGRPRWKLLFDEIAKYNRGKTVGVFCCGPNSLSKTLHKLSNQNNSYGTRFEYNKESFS
SMILES,composite z-score [1],z-score [2],z-score [3],z-score [4],z-score [5],composite z-score [6],composite z-score [7],composite z-score [8],composite z-score [9],composite z-score [10],z-score [11],composite z-score [12],z-score [13],z-score [14],z-score [15],z-score [16],z-score [17],z-score [18],z-score [19],z-score [20]
CO[C@@H](C(C)C)[C@@H](C)C1OC(=O)CC1O (stereo not given in full),-0.124,0.265 (inactive),0.446 (inactive),-0.0673 (inactive),-0.0208 (inactive),-0.468,-0.158,-0.118,-0.0794,-0.595,0.486 (inactive),-0.278,-0.315 (inactive),0.0974 (inactive),-0.566 (inactive),-0.121 (inactive),-0.289,1.29 (inactive),0.129 (inactive),0.368
CC(CCN1CCc2nc(-c3ccccc3)c(-c3ccccc3)cc2C1)=NOC(C)CN1CCCc2nc(C)c(C)cc21 (stereo not given),0.281,-1.33 (inactive),0.25 (inactive),0.894 (inactive),-0.0977 (inactive),0.808,0.0785,0.373,0.432,0.667,-0.115 (inactive),0.0956,3.04 (inactive),0.494 (inactive),0.959 (inactive),0.268 (inactive),-0.56,-5.56 (inactive),-0.946 (inactive),-3.15
CCN1C(=O)[C@H]2[C@H]3[C@H](O)[C@H](O)CC(=NO[C@H](C)c4cn([C@H](CO)Cc5ccccc5)nn4)[C@@H]3CC[C@H]2C1=O,0.217,0.399 (inactive),1.05 (inactive),-0.385 (inactive),-0.228 (inactive),0.307,-0.105,0.265,0.556,0.742,-0.238 (inactive),-0.323,0.334 (inactive),0.15 (inactive),-0.0073 (inactive),0.123 (inactive),-0.598,0.384 (inactive),0.293 (inactive),-0.116
CC(CCN1CCCc2nc(C)c(C)cc21)=NO[C@H](C)c1cn([C@H](CO)Cc2ccccc2)nn1,0.22,-0.535 (inactive),0.13 (inactive),2.77 (inactive),-0.245 (inactive),-0.0592,0.0487,1,0.25,1.04,0.115 (inactive),0.0402,5.14 (inactive),0.985 (inactive),2.45 (inactive),0.638 (inactive),-0.0039,-0.443 (inactive),-0.076 (inactive),0.863
COC(OC)[C@@H](C)[C@H](OC)[C@@H](C)[C@H](OC)c1ccccc1,0.3,-0.609 (inactive),-1.32 (inactive),1.46 (inactive),0.0401 (inactive),-0.211,-0.321,0.237,-0.252,0.155,0.215 (inactive),-0.235,-0.271 (inactive),-0.947 (inactive),-0.75 (inactive),-1.06 (inactive),1.67,0.491 (inactive),0.153 (inactive),0.577
Cc1ccc(S(=O)(=O)N[C@@H]2COC(=O)CC=C[C@@H](C)[C@H](NS(=O)(=O)c3ccc(C)cc3)COC(=O)[C@H](C)NC(=O)CC=C[C@H]2C)cc1,-0.0175,0.218 (inactive),-0.88 (inactive),-0.38 (inactive),-0.863 (inactive),-0.508,-0.121,-0.0787,0.0835,0.427,0.328 (inactive),-0.147,-0.434 (inactive),-0.159 (inactive),-0.207 (inactive),0.106 (inactive),0.378,-6.49 (inactive),0.375 (inactive),-0.545
COC(=O)[C@@H]1CC[C@H](C)[C@@H](c2ccc(C)cc2)N1C(=O)c1ccc(C=NOC[C@H]2O[C@H](c3ccccc3)C=C[C@@H]2Oc2ccc(OC)cc2)cc1,-0.134,-0.814 (inactive),0.605 (inactive),0.253 (inactive),0.718 (inactive),-0.216,0.0018,-0.671,-0.329,0.415,0.229 (inactive),-0.0236,0.639 (inactive),1.11 (inactive),0.708 (inactive),0.44 (inactive),-0.0476,1.65 (inactive),0.846 (inactive),0.385
COc1ccc(O[C@H]2C=C[C@@H](c3ccccc3)O[C@@H]2CON=C(C)CCN2CCCc3nc(C)c(C)cc32)cc1,0.0474,-0.381 (inactive),-0.291 (inactive),2.46 (inactive),0.544 (inactive),0.294,-0.0079,0.476,0.46,0.661,0.379 (inactive),0.0341,4.35 (inactive),0.711 (inactive),0.938 (inactive),0.588 (inactive),-0.121,-1.81 (inactive),-0.049 (inactive),-0.297
